Legend:
Experiment in all cases: log2 ratio of Biotin-Ahx-Ub-VS probe labelling (fragment/DMSO); higher = less target engagement (more negative = stronger competition), active = hit call of the paper (q ≤ 0.05, log2 ratio ≤ -1)
Settings in all cases: compound concentration: 200 uM; treatment time: 3 h
USP9X = USP9X (UniProt Q93008)
Outline: (§1)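 Labelled DUBs from HEK293T lysate were NeutrAvidin-enriched, digested with LysC and trypsin, and run by diaPASEF LC-MS/MS. Before that, each 495 µg sample in Tris/CHAPS/IGEPAL buffer with protease inhibitors was treated in triplicate with fragment at 200 µM or vehicle for 3 h, then with Biotin-Ahx-Ub-VS at 0.5 µM final for 1 h. Values are average log2 ratios of fragment over vehicle by unpaired t-test, based on global-median-normalised Spectronaut label-free quantities from proteins with ≥2 unique peptides.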

UniProt O00487 = biological target: UniProt O00487
Outline: as §1

UniProt O00507 = biological target: UniProt O00507
Outline: as §1

UniProt P51784 = biological target: UniProt P51784
Outline: as §1

UniProt Q5T2D3 = biological target: T1, UniProt Q5T2D3
T1 sequence (whole entry): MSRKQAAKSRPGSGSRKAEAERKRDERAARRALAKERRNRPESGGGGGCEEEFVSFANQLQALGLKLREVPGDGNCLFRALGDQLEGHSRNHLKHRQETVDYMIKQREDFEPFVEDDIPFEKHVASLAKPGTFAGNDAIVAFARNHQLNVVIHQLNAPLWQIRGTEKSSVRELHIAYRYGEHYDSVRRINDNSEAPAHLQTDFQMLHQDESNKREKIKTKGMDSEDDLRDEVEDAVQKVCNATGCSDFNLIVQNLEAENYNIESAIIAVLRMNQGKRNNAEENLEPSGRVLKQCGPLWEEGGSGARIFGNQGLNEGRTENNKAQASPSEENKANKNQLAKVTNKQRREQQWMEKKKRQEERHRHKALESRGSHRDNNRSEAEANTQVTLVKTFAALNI
Outline: as §1

UniProt Q8TE49 = biological target: T2, UniProt Q8TE49
T2 sequence (whole entry): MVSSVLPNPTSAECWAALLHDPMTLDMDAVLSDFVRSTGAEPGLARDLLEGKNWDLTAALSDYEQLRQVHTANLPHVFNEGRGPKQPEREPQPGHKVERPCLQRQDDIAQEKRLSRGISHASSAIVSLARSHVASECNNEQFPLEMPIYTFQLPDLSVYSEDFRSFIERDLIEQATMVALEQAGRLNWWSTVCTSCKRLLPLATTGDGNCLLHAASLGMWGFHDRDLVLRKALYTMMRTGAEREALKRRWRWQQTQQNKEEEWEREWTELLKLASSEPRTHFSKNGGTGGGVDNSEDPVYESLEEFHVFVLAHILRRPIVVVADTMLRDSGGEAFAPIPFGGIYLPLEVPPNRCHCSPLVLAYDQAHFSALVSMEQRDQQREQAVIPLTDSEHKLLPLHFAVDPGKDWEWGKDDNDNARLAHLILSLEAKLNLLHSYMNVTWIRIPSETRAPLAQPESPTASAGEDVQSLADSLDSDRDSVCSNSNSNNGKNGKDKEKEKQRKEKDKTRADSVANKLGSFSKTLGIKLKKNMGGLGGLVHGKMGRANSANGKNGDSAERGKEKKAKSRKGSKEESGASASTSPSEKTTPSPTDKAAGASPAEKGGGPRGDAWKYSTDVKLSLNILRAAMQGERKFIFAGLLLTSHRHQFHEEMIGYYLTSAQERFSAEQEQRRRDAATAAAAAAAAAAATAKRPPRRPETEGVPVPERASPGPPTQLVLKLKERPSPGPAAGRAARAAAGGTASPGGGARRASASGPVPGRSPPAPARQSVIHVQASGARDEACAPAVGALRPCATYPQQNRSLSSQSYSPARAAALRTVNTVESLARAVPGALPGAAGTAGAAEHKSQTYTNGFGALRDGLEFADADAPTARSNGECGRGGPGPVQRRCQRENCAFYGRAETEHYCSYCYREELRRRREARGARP
Outline: as §1

UniProt Q9P2H5 = biological target: T3, UniProt Q9P2H5
T3 sequence (whole entry): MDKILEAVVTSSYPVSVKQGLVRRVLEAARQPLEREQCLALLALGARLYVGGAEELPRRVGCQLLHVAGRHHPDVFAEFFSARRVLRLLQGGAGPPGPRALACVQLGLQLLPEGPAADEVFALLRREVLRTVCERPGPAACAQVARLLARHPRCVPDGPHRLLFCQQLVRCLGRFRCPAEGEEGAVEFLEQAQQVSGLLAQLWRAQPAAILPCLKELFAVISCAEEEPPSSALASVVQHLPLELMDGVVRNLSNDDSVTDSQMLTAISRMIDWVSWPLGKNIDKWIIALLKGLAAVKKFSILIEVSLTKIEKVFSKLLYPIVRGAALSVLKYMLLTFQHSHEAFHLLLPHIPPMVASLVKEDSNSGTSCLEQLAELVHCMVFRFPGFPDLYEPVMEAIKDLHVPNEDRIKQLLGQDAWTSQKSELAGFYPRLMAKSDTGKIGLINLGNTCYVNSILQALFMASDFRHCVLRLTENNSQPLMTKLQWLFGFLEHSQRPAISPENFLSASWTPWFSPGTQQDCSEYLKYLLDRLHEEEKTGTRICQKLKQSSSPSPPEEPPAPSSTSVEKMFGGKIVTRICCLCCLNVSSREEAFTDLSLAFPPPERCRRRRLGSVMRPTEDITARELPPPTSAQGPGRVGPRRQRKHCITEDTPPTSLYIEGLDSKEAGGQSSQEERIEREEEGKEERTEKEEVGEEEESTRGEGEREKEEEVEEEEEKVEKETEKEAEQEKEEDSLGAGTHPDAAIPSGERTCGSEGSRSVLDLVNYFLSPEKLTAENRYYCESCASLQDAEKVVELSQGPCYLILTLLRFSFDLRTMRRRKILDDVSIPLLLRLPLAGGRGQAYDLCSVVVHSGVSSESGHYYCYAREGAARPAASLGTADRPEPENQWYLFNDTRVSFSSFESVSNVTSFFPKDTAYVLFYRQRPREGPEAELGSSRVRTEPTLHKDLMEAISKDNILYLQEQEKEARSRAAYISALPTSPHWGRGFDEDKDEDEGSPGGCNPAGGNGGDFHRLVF
Outline: as §1

UniProt Q9UGI0 = biological target: T4, UniProt Q9UGI0
T4 sequence (whole entry): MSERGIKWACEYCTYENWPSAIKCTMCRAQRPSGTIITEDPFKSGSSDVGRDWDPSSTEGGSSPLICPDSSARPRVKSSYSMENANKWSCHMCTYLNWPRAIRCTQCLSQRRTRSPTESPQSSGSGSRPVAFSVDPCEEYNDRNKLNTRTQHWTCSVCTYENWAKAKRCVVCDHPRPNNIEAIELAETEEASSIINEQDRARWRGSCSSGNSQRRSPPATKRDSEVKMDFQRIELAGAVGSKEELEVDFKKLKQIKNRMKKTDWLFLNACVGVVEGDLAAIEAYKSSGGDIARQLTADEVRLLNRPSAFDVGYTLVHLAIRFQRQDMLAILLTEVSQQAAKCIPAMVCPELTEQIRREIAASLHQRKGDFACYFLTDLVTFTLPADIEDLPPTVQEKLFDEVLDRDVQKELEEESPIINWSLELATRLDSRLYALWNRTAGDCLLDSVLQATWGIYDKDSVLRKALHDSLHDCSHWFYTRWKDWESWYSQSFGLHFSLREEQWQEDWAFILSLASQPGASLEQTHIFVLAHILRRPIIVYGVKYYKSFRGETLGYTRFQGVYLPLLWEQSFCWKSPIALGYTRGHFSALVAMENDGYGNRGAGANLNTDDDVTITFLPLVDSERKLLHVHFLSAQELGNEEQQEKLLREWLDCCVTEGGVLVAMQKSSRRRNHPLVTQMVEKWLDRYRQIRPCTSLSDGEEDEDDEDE
Outline: as §1

YOD1 = biological target: T5, YOD1 (UniProt Q5VVQ6)
T5 sequence (whole entry): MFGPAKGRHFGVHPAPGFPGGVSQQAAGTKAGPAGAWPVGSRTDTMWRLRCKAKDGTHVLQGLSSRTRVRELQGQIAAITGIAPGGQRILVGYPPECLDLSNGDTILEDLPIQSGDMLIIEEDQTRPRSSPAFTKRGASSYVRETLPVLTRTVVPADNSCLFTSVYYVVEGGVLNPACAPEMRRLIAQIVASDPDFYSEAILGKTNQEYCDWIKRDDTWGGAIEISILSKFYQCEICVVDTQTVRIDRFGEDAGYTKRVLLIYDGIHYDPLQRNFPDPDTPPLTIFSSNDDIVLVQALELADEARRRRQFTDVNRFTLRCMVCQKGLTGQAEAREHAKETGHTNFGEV
Outline: as §1

Measured: log2 ratio of Biotin-Ahx-Ub-VS probe labelling

UniProt P51784, sequence (P51784 whole entry): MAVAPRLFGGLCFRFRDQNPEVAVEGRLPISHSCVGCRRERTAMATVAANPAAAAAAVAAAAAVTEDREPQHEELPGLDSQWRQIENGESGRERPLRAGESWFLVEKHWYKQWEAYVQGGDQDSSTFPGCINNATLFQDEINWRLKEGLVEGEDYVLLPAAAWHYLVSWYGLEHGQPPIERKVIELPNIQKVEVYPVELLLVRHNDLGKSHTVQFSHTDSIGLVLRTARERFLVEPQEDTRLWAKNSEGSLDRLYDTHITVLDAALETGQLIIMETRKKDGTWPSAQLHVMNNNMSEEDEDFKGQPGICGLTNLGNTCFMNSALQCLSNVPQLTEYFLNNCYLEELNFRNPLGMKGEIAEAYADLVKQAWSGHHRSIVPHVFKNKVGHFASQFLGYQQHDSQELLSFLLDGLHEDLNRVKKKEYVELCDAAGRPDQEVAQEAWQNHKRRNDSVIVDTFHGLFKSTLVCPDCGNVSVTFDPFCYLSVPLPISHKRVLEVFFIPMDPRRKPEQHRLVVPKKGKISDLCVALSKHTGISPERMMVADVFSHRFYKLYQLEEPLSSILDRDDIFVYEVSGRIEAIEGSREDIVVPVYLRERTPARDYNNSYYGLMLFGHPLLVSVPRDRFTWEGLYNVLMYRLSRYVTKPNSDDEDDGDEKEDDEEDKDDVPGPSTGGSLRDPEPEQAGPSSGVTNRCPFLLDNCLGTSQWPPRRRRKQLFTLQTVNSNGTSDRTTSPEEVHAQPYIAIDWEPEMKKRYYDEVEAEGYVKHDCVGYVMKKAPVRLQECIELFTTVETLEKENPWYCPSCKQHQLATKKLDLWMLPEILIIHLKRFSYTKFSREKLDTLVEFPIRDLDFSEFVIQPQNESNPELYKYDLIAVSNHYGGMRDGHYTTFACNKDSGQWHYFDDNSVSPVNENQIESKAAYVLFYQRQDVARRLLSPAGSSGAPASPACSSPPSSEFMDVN
UniProt O00507, sequence (O00507 whole entry): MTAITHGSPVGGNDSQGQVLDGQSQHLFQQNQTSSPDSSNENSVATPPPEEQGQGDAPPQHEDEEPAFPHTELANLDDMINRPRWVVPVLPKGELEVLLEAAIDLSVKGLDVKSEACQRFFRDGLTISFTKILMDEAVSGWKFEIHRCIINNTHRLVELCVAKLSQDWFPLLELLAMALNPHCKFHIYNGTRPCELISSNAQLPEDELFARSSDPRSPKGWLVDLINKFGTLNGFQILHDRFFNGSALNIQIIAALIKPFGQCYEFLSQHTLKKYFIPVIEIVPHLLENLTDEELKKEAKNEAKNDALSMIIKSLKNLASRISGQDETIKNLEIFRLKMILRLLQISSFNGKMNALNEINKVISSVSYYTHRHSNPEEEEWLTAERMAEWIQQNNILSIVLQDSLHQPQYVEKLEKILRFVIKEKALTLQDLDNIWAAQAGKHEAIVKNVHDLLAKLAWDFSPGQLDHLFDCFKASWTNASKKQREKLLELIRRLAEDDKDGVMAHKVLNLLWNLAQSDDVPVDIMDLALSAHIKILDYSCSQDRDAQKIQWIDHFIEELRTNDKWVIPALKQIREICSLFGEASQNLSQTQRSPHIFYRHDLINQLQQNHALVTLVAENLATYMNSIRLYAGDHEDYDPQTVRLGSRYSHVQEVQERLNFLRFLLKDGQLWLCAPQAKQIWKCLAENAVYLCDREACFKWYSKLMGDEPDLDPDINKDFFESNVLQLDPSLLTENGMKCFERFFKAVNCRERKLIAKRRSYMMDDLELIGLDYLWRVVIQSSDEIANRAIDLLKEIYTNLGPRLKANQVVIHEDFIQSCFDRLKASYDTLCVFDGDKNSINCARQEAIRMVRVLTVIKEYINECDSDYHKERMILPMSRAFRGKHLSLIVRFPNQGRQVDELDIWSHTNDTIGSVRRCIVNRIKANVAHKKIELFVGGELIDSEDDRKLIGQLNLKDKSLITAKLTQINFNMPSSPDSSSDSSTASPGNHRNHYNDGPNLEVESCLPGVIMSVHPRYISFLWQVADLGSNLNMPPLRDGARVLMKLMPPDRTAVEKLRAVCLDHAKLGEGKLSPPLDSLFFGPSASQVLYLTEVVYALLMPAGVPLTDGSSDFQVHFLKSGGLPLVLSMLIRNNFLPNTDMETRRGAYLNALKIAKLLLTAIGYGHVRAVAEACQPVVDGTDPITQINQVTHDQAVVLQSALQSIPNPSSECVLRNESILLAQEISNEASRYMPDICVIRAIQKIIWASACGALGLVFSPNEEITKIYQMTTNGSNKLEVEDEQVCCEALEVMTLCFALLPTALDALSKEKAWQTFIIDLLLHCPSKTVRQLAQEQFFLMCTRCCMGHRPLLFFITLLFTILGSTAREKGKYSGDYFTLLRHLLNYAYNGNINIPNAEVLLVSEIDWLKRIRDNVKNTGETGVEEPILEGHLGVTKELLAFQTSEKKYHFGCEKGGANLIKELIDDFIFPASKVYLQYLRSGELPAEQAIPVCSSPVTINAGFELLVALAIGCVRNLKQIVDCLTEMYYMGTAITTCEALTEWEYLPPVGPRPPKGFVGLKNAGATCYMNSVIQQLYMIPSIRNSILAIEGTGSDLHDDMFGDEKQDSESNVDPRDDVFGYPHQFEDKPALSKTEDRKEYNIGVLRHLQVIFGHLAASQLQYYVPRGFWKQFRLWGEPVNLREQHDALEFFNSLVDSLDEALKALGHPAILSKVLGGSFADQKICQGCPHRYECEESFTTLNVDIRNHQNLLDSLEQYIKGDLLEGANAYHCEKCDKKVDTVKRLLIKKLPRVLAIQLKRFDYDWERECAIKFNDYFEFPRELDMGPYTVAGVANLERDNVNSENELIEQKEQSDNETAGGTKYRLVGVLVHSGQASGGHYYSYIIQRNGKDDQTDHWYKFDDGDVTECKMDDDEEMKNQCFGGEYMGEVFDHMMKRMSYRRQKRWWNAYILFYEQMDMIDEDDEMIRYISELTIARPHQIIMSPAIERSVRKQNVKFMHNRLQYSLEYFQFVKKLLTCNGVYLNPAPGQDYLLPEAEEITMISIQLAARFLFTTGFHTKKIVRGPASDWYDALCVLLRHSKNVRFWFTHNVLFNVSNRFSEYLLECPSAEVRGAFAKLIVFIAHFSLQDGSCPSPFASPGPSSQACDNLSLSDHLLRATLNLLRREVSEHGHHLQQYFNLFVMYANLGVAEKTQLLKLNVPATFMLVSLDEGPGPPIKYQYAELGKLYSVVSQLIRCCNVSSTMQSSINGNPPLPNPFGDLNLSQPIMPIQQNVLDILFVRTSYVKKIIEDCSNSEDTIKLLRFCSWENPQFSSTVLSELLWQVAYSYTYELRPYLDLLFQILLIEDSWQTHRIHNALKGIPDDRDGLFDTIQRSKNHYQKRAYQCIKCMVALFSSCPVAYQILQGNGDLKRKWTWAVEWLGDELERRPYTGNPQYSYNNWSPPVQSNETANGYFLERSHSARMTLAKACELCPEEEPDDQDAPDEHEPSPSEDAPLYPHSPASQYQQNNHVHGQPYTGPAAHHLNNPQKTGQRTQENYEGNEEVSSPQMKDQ
UniProt O00487, sequence (O00487 whole entry): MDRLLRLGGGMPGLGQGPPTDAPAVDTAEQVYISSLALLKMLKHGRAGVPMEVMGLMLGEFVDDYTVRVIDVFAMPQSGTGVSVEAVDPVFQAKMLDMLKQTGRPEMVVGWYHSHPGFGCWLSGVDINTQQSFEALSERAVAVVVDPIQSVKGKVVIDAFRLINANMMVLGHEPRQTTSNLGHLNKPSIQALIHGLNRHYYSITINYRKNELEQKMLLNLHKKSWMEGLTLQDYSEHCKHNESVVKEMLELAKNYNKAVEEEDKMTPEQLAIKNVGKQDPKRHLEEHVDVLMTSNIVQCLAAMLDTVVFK

O=C(CCl)N1CCC2(CCC(O)CC2)CC1
inactive: USP9X -0.156 | UniProt O00487 0.0439 | UniProt O00507 0.0905 | UniProt P51784 0.0738 | UniProt Q5T2D3 -0.238 | UniProt Q8TE49 -0.64 | UniProt Q9P2H5 -0.118 | UniProt Q9UGI0 -0.316 | YOD1 0.0256

— the supplement of paper PMC11732987, “Enantioselective OTUD7B fragment discovery through chemoproteomics screening and high-throughput optimisation” (Communications Chemistry, 2025)
